Among all 65,000 compounds or so, about 2,100 (3.2%) showed an effect of 50% or more. The median lay at about -52%. The full list was thinned out, with strong results kept by preference.
These molecules were tested on Plasmodium falciparum (assay: Screen against P. falciparum Asexual Blood Stage (ABS), at 5uM). Conditions: tested at 5 uM.
Assay type: functional, Dd2

SMILES | INHIBITION [%]
C[C@]1(O)CN(CCC(N)=O)CC[C@@H]1Oc1cccc(F)c1 | -39.3
COCC(c1cccc(C(F)(F)F)c1)N(C)C(=O)c1ccncc1 (centres undefined) | -196
Cn1ccnc1SCCNC1CCN(c2nc3ccccc3s2)CC1 | 59.7
CCc1nc(C2CCCN2Cc2nc(C(C)(C)C)no2)no1 (centres undefined) | -105
CC(Nc1nc(-c2ccccc2)nc2c1CCNCC2)c1nccs1 (centres undefined) | 52.7
COc1ccc(CN2CCCC2)cc1Oc1ccc(NC(C)=O)cc1 | -44.6
CC(C)C(NCc1ccc(Cn2cncn2)cc1)c1ccccc1 (centres undefined) | 50.1
O=C(CO)N1CCC(F)(F)C2(CCN(c3ccccc3)C2)C1 (centres undefined) | -30.5
Nc1cc2c(nn1)CCN(C(=O)CCCC1CCCCC1)C2 | -83.9
CCC(CC)C(=O)NCC1(NC(C)c2ccccc2)CCOCC1 (centres undefined) | -6.09
CCCN1CCC(c2nc3ccc(-c4cccc(OC)c4)cn3n2)CC1 | -23.2
Cc1cc2c(cc1CN1CCCCC1CCn1ccnc1C)OCO2 (centres undefined) | 67.7
CCc1nc(CC(=O)N2CCn3c(nnc3C(F)(F)F)C2)cs1 | -206
O=C(CCn1cccn1)N1CC[C@@H](c2ccc3ccccc3c2)[C@H](O)C1 | 15.7
Cc1ccccc1CN1CCC(NCC2CNc3ccnn3C2)CC1 (centres undefined) | 67.1
CNC(=O)CN1CCOCC2(CCCN(Cc3ccoc3)C2)C1 (centres undefined) | 33.7
CN(C)CC1(O)CCN(S(=O)(=O)c2ccc(Cl)cc2)C1 (centres undefined) | 42.9
Cc1c(C)n(-c2ccccn2)c2nc3c(c(N)c12)CCCC3 | 21.3
Cc1ccc(CN2CC[C@@H]3[C@@H](CO[C@H]3CN(C)C)C2)o1 | -21.4
OC1(CN2CCCCC2)CCN(c2ccc(C(F)(F)F)cn2)C1 (centres undefined) | 53.5
CCN(CC1CCOC1)S(=O)(=O)Cc1cc(Cl)ccc1OC (centres undefined) | 59.1
CC(C)(C)c1nc(NS(=O)(=O)c2cccc(F)c2)no1 | -71.4
CC(Cn1ccnc1)NC(=O)NCCc1cccnc1 (centres undefined) | 30.9
c1cncc(-c2nccc(CN3CCCC3)n2)c1 | -151
CCCN1Cc2ccccc2NC(=O)C12CCNC2 (centres undefined) | -23.5
Cc1ccc(NC2CCN(C(=O)c3c(C)noc3C)CC2)nn1 | -103
CC(=O)Nc1ncc(S(=O)(=O)Nc2ccc3c(c2)OCCO3)s1 | -316

SMILES | INHIBITION [%]
CSC1(CNC(=O)NC(C)c2ccc(F)cc2)CCOCC1 (centres undefined) | -162
O=C(NCCNc1ccc(Br)cn1)c1ccc(O)cc1 | -20.5
COc1ccccc1-c1ncc(CN2CCCC(CCC(N)=O)C2)s1 (centres undefined) | -43.7
CC(=O)N1[C@H](CN(C)C)C[C@@H]2CN(C(=O)c3cccn3C)CC[C@@H]21 | 56.5
Cc1cccnc1CN1CCN(C(=O)c2cnn(C(C)C)c2)CC1 | -15.2
Cc1nn(C)cc1-c1ccnc(N(C)Cc2noc(C(C)C)n2)n1 | -32.2
C[C@@H]1CN(CCOc2ccc(Cl)cc2)CC[C@@]1(O)C1CCOCC1 | -28.8
COCC1c2c(cnn2C)CCN1C(=O)c1cscn1 (centres undefined) | -109
COc1ccc(CN2C[C@H]3CC[C@](O)(c4ccc(C)cn4)[C@H]3C2)c(F)c1 | 17.3
CNc1cc(-c2ccc(COCCN)cc2)c2cc[nH]c2n1 | 2.35
COc1cc(OC)cc(C(=O)NCC(c2cccn2C)N2CCCC2)c1 (centres undefined) | 55.5
CC(C)(C)CC(=O)N1CCC(c2nn(CCN)c3nccnc23)C1 (centres undefined) | -94.3
CN1CCN(C(=O)CCn2nnc3ccccc32)CC(C(N)=O)C1 (centres undefined) | -71.9
CN1CCN([C@H]2CCN(C(=O)c3cc(Cl)cn3C)C[C@H]2CCCO)CC1 | -28.7
Cc1c(C)n(Cc2ccccn2)c2nc3c(c(N)c12)CCCC3 | 46.7
Cc1cc(C(N)=O)c2c(Br)cccc2n1 | -105
CC(C)(C)c1nc(CN(CCC2CCCCC2)CC(N)=O)no1 | -85.5
CCN(CC)c1ccc(NS(=O)(=O)c2cncc(F)c2)cn1 | -19.4
COCCN1CCC(c2nc3ccc(NC4CCC4)cn3n2)CC1 | -2.13
O=C(NCCN1CCOCC1)c1ccnn1-c1ccc2ccccn12 | -33.3
COc1ccc(-c2cccc3c2OC(CN)C3)cc1F (centres undefined) | 62.6
CCn1cc(CN2CCN(Cc3cccc(OC)c3)C(=O)C2)cc1C#N | 47.9
COC(=O)CCC(=O)NCc1cccnc1N1CCc2ccccc2C1 | 58.5
Cc1ccc(C(=O)N2CC3(CCNCC3)c3cc(Cl)ccc32)cn1 | 37.8
CSCCNc1ccc(C(=O)N(C)Cc2ccc3ccccc3n2)cn1 | -73.9
Cc1nc(CN2CCCn3cnc(COC(C)C)c3C2)cs1 | -54.9
CNc1cccc(C2CCCN(C(=O)c3cscn3)C2)n1 (centres undefined) | -9

— ChEMBL document CHEMBL4513216, “Probing the Open Global Health Chemical Diversity Library for Multistage-Active Starting Points for Next-Generation Antimalarials” (ACS Infect Dis, 2020)
